Laboratory results published in PubChem BioAssay (NCATS).
Records with an inconclusive call do not appear. Entries that show only a call come without a potency. Activity calls are given as the source filed them. Unless noted, calls follow the shape of the dose curve; as a rule, active = well fitted curve in the direction sought with a large enough effect; inconclusive = small, poorly fitted or top-dose-only effect, or another doubt; inactive = no such curve, though single readings can be large; an effect the other way counts as inactive or inconclusive.

Legend:
[1] = High Content Imaging Cell-Based qHTS for Inhibitors of the mTORC1 Signaling Pathway in MEF (Tsc2-/-, p53-/-) Cells (AID 2666);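 also: percent of cells scored positive for phospho-rpS6 Ser235/236 immunostaining by imaging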; also: potency is read from the fitted curve at half-maximal effect
In short: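 Tsc2-/-, p53-/- MEFs (empty-vector stable) grown in DMEM + 10% FBS were exposed to compounds for 24 hrs at 37 degree Celsius, fixed, and stained with Alexa-488 anti-phospho-rpS6 Ser235/236 plus Hoechst. Imaging gave the percentage of positive cells per well.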

[2] = Validation screen for small molecules that induce DNA re-replication in MCF 10A normal breast cells (AID 463097); also: nearly all actives have a fitted effect of over 60% in size; also: potency is read from the fitted curve at half-maximal effect
In short: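 Read-out is Hoechst total nuclear intensity by fluorescence scanning imager, flagging increased high-DNA-content nuclei. Compounds were incubated with MCF 10A cells for 48 hr (37 C, 5% CO2) before 40 min staining.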

[3] = molecular target: Ubiquitin carboxyl-terminal hydrolase 2 (Homo sapiens) (UniProt O75604); test: qHTS Validation Assay for Inhibitors of Ubiquitin-specific Protease USP2a Using CHOP2 as the Reporter (AID 463106); also: potency is read from the fitted curve at half-maximal effect
In short: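 Readout was coupled fluorescence (Ex 485/Em 531 nm), read 60 min after adding 25 nM final Ub-CHOP2 and 25 nM reporter substrate. Beforehand, 10 nM final USP2 core had 30 min at RT with compound in pH 8.0 buffer. Curves were fitted after normalization to NEM and flagged for artifacts using time-zero reads.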

[4] = molecular target: Tumor susceptibility gene 101 protein (Homo sapiens) (UniProt Q99816); test: qHTS Validation Assay for Iinhibitors of HIV-1 Budding by Blocking the Interaction of PTAP/TSG101 (AID 485342; calls by dose curve)
In short: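 Fluorescence polarization of 50 nM FITC-PTAP peptide bound to 10 uM Tsg101 binding domain was read after 20 min room-temperature incubation with compounds, in 10 mM HEPES pH 7.5, 0.15 M NaCl, 0.01% Tween 20.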

[5] = molecular target: DNA polymerase III PolC-type (Bacillus subtilis (strain 168)) (UniProt P13267); test: qHTS Validation Assay for the Inhibitors of DNA Replication in Gram-Positive Bacteria (AID 485295); also: potency is read from the fitted curve at half-maximal effect
In short: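 Double-stranded DNA product detected by PicoGreen fluorescence after EDTA quench. Compound incubated with B. subtilis holoenzyme (PolC, beta subunit, SSB, primase) before substrate addition; primed replication of M13Gori with dNTPs and NTPs at room temperature; DMSO defines 0% inhibition.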

[6] = Cytometric Cell-Based qHTS for Inhibitors of the mTORC1 Signaling Pathway in MEF (Tsc2-/-, p53-/-) Cells (AID 2660);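 also: Tsc2 and p53 null MEFs carrying empty vector with compound for 24 h; percent of cells above a phospho-rpS6 to PI ratio cutoff in each well; series mostly up to about 38 µM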
In short: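 Percent of cells positive for normalized phospho-S6 staining is reported, with the cutoff set from rapamycin (7.5 nM) versus DMSO wells. Tsc2-/-, p53-/- MEFs received compound for 24 hrs.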

[7] = Cytometry Cell-Based qHTS for Inhibitors of the mTORC1 Signaling Pathway in MEF cells (AID 2668); also: potency is read from the fitted curve at half-maximal effect
In short: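 Phospho-rpS6 (Ser235/236) immunofluorescence over PI signal, scored as % positive cells using thresholds from 7.5 nM rapamycin and DMSO wells, after 24 h compound exposure of WT-Tsc2-rescued Tsc2-/-, p53-/- MEFs. PI cell count recorded for viability.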

[8] = qHTS Validation Assay to Find Inhibitors of Chronic Active B-Cell Receptor Signaling (AID 485345; active = well fitted curve in the direction sought with a large enough effect in the main read-out, with a control signal flat, not every such curve was filed as active)
In short: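 Read-out: ratio of filter-corrected green (IkappaBalpha fusion) to red (native) luciferase signal in doxycycline-induced TMD8 cells after 4 h at 37C. Titration spanned 46 uM–3 nM; Data were normalised to basal cells and 10 uM MG-132 wells.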

[9] = High Content Imaging Cell-Based qHTS for Inhibitors of the mTORC1 Signaling Pathway in MEF Cells (AID 2667); also: potency is read from the fitted curve at half-maximal effect
In short: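 Tsc2-/-, p53-/- MEFs stably re-expressing WT Tsc2, grown in DMEM + 10% FBS, were treated with compounds for 24 hrs at 37 degree Celsius, fixed, and stained with Alexa-488 phospho-rpS6 Ser235/236 antibody plus Hoechst; results given as % positive cells.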

Chain of DNA polymerase III PolC-type (Bacillus subtilis (strain 168)) (P13267 whole entry, looked up): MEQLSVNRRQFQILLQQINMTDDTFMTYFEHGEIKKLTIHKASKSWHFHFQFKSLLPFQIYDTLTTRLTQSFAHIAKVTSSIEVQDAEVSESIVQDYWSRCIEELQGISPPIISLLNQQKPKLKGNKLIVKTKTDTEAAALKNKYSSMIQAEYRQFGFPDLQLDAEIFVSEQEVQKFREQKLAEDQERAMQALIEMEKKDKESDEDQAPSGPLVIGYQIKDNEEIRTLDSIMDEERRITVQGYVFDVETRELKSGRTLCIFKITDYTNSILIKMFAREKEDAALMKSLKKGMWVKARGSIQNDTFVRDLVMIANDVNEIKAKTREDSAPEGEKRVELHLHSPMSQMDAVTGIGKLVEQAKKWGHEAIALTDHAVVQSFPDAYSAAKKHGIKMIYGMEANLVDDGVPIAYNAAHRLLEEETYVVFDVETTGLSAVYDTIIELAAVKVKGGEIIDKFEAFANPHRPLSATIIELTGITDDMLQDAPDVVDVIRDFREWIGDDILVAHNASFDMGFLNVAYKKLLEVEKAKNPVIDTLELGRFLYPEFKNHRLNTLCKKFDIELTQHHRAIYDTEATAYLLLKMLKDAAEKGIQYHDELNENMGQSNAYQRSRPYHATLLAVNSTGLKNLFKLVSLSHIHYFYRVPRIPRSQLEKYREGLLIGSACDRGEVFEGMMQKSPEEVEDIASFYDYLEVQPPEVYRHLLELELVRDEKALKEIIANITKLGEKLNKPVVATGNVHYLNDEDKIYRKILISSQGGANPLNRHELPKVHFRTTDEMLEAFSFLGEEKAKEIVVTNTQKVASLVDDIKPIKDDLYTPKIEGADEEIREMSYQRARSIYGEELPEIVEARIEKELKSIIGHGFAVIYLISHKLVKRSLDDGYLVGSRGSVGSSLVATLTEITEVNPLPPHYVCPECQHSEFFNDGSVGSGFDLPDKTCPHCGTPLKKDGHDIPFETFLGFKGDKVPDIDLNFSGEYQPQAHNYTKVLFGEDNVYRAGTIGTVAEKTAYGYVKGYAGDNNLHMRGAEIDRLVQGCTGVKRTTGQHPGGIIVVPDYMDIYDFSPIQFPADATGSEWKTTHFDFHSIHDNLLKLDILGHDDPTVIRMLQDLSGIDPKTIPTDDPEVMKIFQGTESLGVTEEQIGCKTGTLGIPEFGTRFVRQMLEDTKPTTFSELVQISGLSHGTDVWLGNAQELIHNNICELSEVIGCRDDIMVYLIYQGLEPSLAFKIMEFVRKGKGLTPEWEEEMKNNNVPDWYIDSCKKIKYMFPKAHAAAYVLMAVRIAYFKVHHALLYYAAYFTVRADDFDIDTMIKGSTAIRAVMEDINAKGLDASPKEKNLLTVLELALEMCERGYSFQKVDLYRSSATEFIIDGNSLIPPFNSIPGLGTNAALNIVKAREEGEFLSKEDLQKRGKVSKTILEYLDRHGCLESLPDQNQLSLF
Chain of Ubiquitin carboxyl-terminal hydrolase 2 (Homo sapiens) (O75604 whole entry, looked up): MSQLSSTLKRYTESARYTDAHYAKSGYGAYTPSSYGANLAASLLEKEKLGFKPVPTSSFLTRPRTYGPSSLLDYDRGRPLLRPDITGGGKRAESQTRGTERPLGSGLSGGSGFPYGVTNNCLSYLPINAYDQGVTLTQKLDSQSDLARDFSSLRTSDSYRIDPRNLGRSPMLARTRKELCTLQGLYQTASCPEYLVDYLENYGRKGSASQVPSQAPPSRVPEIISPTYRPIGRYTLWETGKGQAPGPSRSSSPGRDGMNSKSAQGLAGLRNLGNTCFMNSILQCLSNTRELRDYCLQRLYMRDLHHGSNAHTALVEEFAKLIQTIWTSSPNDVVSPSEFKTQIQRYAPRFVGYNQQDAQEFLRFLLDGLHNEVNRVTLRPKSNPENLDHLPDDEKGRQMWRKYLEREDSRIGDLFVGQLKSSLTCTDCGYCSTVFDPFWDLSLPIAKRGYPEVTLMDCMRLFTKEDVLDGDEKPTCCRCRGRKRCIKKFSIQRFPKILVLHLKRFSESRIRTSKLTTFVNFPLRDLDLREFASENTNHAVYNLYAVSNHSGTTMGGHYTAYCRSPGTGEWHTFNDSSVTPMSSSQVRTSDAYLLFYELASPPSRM
Chain of Tumor susceptibility gene 101 protein (Homo sapiens) (Q99816 whole entry, looked up, the tested form may be a part): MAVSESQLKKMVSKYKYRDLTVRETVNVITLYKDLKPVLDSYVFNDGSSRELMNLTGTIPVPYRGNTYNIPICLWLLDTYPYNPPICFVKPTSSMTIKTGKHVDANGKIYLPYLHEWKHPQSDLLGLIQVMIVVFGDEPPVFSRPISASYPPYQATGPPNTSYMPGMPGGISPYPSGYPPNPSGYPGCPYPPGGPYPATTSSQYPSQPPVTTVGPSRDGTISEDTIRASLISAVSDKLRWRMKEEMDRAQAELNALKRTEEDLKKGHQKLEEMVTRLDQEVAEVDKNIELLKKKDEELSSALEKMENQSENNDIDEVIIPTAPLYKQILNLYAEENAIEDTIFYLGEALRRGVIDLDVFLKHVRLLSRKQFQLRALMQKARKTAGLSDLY

Row | SMILES | Potency [1] | Potency [2] | Potency [3] | outcome [4] | Potency [5] | outcome [6] | Potency [7] | outcome [8] | Potency [9]
1 | CCC1(O)CC2CN(CCc3c([nH]c4ccccc34)[C@@](C(=O)OC)(c3cc4c(cc3OC)N(C)C3[C@]45CCN4CC=C[C@@](CC)([C@@H](OC(C)=O)[C@]3(O)C(=O)OC)[C@H]45)C2)C1 (stereo not given in full) | inactive | 0.0501 µM (active) | inactive | inactive |  |  |  |  | 
2 | COc1cc([C@@H]2c3cc4c(cc3[C@H](O)C3COC(=O)[C@@H]32)OCO4)cc(OC)c1OC (stereo not given in full) | inactive |  | inactive |  | inactive |  |  |  | 
3 | Nc1nc2c(nc(Br)n2C2OC3COP(=O)(O)O[C@@H]3C2O)c(=O)[nH]1 (stereo not given in full) |  |  | inactive | inactive | inactive | inactive | inactive | inactive | 
4 | COc1cc(C(O)C(=O)O)ccc1O (stereo not given) |  |  | inactive | inactive | inactive | inactive | inactive | inactive | inactive
5 | CC(O)C(O)[C@H]1CNc2nc(N)[nH]c(=O)c2N1 (stereo not given in full) |  |  | inactive | inactive |  | inactive | inactive | inactive | inactive
6 | COC(=O)[C@H](NC(=O)c1cc(-c2ccccc2)nc2ccccc12)c1ccccc1 | inactive | inactive | inactive | inactive | inactive |  | inactive |  | inactive
7 | COC(=O)C1=C(C)NC(C)=C([N+](=O)[O-])C1c1ccccc1C(F)(F)F (stereo not given) |  | inactive | inactive | inactive | inactive | inactive | inactive | inactive | 
8 | O=C1Cc2c([nH]c3ccc(Br)cc23)-c2ccccc2N1 |  |  | inactive | inactive | inactive |  |  |  | inactive
9 | O=C(N[C@@H](Cc1ccccc1)C(=O)CCl)OCc1ccccc1 |  | 2.82 µM (active) | inactive | inactive | inactive |  |  |  | 5.21 µM (active)
10 | CC(C)Cn1c(=O)n(C)c(=O)c2[nH]cnc21 |  | inactive | inactive | inactive | inactive | inactive | inactive |  | 
11 | CCCc1c(OCCCOc2ccc(OCC(=O)O)cc2)ccc(C(C)=O)c1O |  | inactive |  | inactive | inactive | inactive | inactive | inactive | 
12 | N[C@@H](Cc1ccc(F)cc1)C(=O)O |  | inactive |  | inactive | inactive | inactive | inactive |  | 
13 | COC(=O)C(C)(N)Cc1ccc(O)cc1 (stereo not given) |  | inactive |  | inactive | inactive | inactive | inactive | inactive | 
14 | CCCCCCCC/C=C\CCCCCCCC(=O)NCCc1ccc(O)c(O)c1 |  |  | inactive | inactive | 18.9 µM (active) |  | 3.69 µM (active) |  | 5.21 µM (active)
15 | CNCCc1cnc(CCC(c2ccccc2)c2ccccc2)[nH]1 |  |  | inactive | inactive | inactive |  | 11.7 µM (active) |  | 
16 | C=C1C(=O)O[C@@H]2[C@H]3O[C@]3(C)CCC=C(C)CC[C@@H]12 | inactive | 14.1 µM (active) | inactive | inactive | inactive |  |  |  | inactive
17 | S=C(S)N1CCCC1 |  |  | inactive | inactive | inactive |  |  | inactive | 
18 | O=c1oc(Cl)c(Cl)c2ccccc12 |  |  | inactive | inactive | inactive |  |  |  | 

Row | SMILES | Potency [1] | Potency [2] | Potency [3] | outcome [4] | Potency [5] | outcome [6] | Potency [7] | outcome [8] | Potency [9]
19 | CC(C)NC[C@H](O)COc1ccc(CC(N)=O)cc1 | inactive | inactive | inactive | inactive | inactive |  | inactive | inactive | inactive
20 | O=C1OC(=O)C2C3CCC(O3)C12 (stereo not given) |  |  | inactive | inactive | inactive | inactive | inactive |  | 
21 | COC1(C2=NCCN2)COc2ccccc2O1 (stereo not given) |  | inactive | inactive |  | inactive | inactive | inactive | inactive | 
22 | O=C(O)C1=CC(=C(c2ccc(O)c(C(=O)O)c2)c2ccc(O)c(C(=O)O)c2)C=CC1=O |  |  | 1.04 µM (active) | inactive | 3.36 µM (active) | inactive | inactive |  | inactive
23 | CC1C(=O)N(C)C(=O)c2nc[nH]c21 (stereo not given) |  | inactive | inactive | inactive | inactive | inactive | inactive |  | 
24 | CN(C)S(=O)(=O)c1ccc2c(c1)/C(=C/c1cc3c([nH]1)CCCC3)C(=O)N2 | inactive |  | inactive | inactive | inactive |  |  |  | inactive
25 | C=CCNc1ncnc2ccc(Br)cc12 |  |  | inactive |  | inactive | inactive |  |  | inactive
26 | CN1Cc2sccc2C(c2ccc(O)c(O)c2)C1 (stereo not given) |  |  | inactive | inactive | inactive | inactive | inactive | inactive | inactive
27 | Cc1cc(Cn2cnc3c2C[C@@H](C(=O)O)N(C(=O)C(c2ccccc2)c2ccccc2)C3)ccc1N |  |  |  | inactive | inactive | inactive | inactive | inactive | inactive
28 | CN(C)CCC(c1ccc(Br)cc1)c1ccccn1 (stereo not given) |  | inactive |  |  | inactive | inactive | inactive | inactive | inactive
29 | Nc1nc2ccc(Cl)cc2c2nc(-c3ccco3)nn12 |  |  | inactive | inactive | inactive |  |  |  | 
30 | CC(C)NCC(O)COc1ccc(CC(N)=O)cc1 (stereo not given) | inactive | inactive | inactive | inactive | inactive |  | inactive | inactive | inactive
31 | COc1ccc(NC(=O)c2ccc(-c3ccc(-c4noc(C)n4)cc3C)cc2)cc1N1CCN(C)CC1 | 16.5 µM (active) | 12.6 µM (active) | inactive | inactive | inactive |  | 5.85 µM (active) |  | 5.85 µM (active)
32 | CCCc1c(-c2ccc(O)cc2)nn(-c2ccc(O)cc2)c1-c1ccc(O)cc1 |  |  |  | inactive | inactive | inactive | inactive |  | 
33 | c1ccc2c(c1)CCC[C@H]2Nc1nc2ccccc2[nH]1 |  |  |  | inactive | inactive | inactive | inactive | inactive | 
34 | O=c1onc2cnc3ccccc3n12 |  |  | inactive | inactive | inactive | inactive | inactive |  | inactive
35 | N#Cc1cc([N+](=O)[O-])c2sc(C(N)=O)[n+]([O-])c2c1 | 18.5 µM (active) |  | inactive | inactive | inactive |  |  |  | 
